PubChem BioAssay (NCATS)
Results filed as inconclusive are left out. Calls of active or inactive are those of the source. Unless noted, calls come from the whole dose curve.

Assays:
[1] = qHTS for Inhibitors of the Functional Ribonucleoprotein Complex (vRNP) of Lassa (LASV) Arenavirus: LASV Primary Screen - GLuc reporter signal (AID 1347082; calls by dose curve; tested in HEK293 reporter line; note: nearly all actives have a fitted effect of over 60% in size; for activity change, negative = inhibition: series mostly up to about 57 µM)
[2] = qHTS for Inhibitors of the Functional Ribonucleoprotein Complex (vRNP) of Lassa (LASV) Arenavirus: Viability assay - alamar blue signal for LASV Primary Screen (AID 1347083; calls by dose curve; tested in HEK293 reporter line; note: nearly all actives have a fitted effect of over 80% in size; for activity change, negative = reduced viability: series mostly up to about 57 µM)
[3] = qHTS for Inhibitors of the Functional Ribonucleoprotein Complex (vRNP) of Lymphocytic Choriomeningitis Arenaviruses (LCMV): Viability assay - alamar blue signal for LCMV Primary Screen (AID 1347085; calls by dose curve; tested in HEK293 reporter line; note: nearly all actives have a fitted effect of over 80% in size; for activity change, negative = lower viability: series mostly up to about 57 µM)
[4] = target: Nucleoprotein (Lymphocytic choriomeningitis virus (strain Armstrong)) (UniProt P09992); assay: qHTS for Inhibitors of the Functional Ribonucleoprotein Complex (vRNP) of Lymphocytic Choriomeningitis Arenaviruses (LCMV): LCMV Primary Screen - GLuc reporter signal (AID 1347086); note: nearly all actives have a fitted effect of over 70% in size; for activity change, negative = inhibition: series mostly up to about 57 µM
% is set by controls: 0 for no effect and ±100 for the full control effect; potency is the fitted concentration of half-maximal effect.

Nucleoprotein (Lymphocytic choriomeningitis virus (strain Armstrong)), sequence (P09992 whole entry, looked up): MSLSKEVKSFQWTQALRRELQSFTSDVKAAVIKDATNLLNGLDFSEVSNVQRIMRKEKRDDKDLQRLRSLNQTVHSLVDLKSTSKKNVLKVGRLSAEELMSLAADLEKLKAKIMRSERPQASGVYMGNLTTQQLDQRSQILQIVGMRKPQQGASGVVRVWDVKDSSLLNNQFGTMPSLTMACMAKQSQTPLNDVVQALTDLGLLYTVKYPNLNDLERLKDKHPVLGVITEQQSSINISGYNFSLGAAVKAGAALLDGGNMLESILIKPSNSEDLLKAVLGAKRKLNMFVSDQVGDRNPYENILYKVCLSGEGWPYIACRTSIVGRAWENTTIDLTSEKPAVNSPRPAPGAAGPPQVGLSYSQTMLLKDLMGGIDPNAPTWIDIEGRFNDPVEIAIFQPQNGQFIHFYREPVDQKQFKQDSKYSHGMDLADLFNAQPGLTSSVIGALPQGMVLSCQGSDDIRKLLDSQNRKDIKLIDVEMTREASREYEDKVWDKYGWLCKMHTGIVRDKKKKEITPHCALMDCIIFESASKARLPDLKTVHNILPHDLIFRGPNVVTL

C[C@@H]1CC(=O)[C@H]2CC(CO)=CCC[C@@H]2[C@@]1(C)CC/C(=C/CO)CO
inactive: Potency [1] | Potency [2] | Potency [3] | Potency [4]

CC(C)(O)[C@@H]1Cc2c(ccc3ccc(=O)oc23)O1
inactive: Potency [1] | Potency [2] | Potency [3] | Potency [4]

CC1C(c2ccccc2)OC(=O)N1C (stereo not given)
inactive: Potency [1] | Potency [2] | Potency [3] | Potency [4]

CCC(C)SSC(C)CC (stereo not given)
inactive: Potency [1] | Potency [2] | Potency [3] | Potency [4]

COc1ccc(CC(C)N)cc1 (stereo not given)
inactive: Potency [1] | Potency [2] | Potency [3] | Potency [4]

CC(C)(O[C@@H]1O[C@H](CO)[C@@H](O)[C@H](O)[C@H]1O)[C@H]1Cc2cc3ccc(=O)oc3cc2O1
inactive: Potency [1] | Potency [2] | Potency [3] | Potency [4]

COc1ccc(C(=O)/C=C/c2ccc(O)cc2)c(O)c1C/C=C(\C)CCC=C(C)C
inactive: Potency [1] | Potency [2] | Potency [3] | Potency [4]

C/C=C(/C)C(=O)O[C@H]1CC(C)=CC(=O)[C@@]2(C)CC[C@@](O)(C(C)C)[C@H]12
inactive: Potency [1] | Potency [2] | Potency [3] | Potency [4]

CO[C@H]1[C@@H]2C=CO[C@@H](O[C@H]3O[C@@H](CO)[C@H](O)[C@@H](O)[C@@H]3O)[C@@H]2[C@@]2(CO)O[C@@H]12
inactive: Potency [1] | Potency [2] | Potency [3] | Potency [4]

O=c1[nH]c(=O)n([C@H]2C[C@@H](O)[C@@H](CO)O2)cc1I
inactive: Potency [1] | Potency [2] | Potency [3] | Potency [4]

CC(=O)OC1[C@H](Oc2c(O)c(C)c3c4c2[C@@H](C)CC[C@@H]4[C@@H](C)C[C@@H]3C=C(C)C)OC[C@@H](O)[C@@H]1O (stereo not given in full)
inactive: Potency [1] | Potency [2] | Potency [3] | Potency [4]

Cn1c2ccccc2c2c3c(c4c5ccccc5n(CCC#N)c4c21)CNC3=O
active: Potency [1] 8.63 µM | Potency [2] 0.485 µM | Potency [3] 3.85 µM | Potency [4] 6.11 µM

CC(C)C1Oc2cc3oc(=O)ccc3cc2C1=O (stereo not given)
inactive: Potency [1] | Potency [2] | Potency [3] | Potency [4]

CCOC(=O)c1cc(=O)[nH]c2ccccc12
inactive: Potency [1] | Potency [2] | Potency [3] | Potency [4]

C/C=C(\C)C(=O)O[C@@H]([C@H](O)c1cc2ccc(=O)oc2cc1OC)C(C)(C)O
inactive: Potency [1] | Potency [2] | Potency [3] | Potency [4]

C[C@@H]1O[C@@H](O[C@H]2CC[C@@H](O[C@H]3[C@H](O)C[C@H](c4ccc5c(c4O)C(=O)C4=C(C5=O)[C@@]5(O)C(=O)C[C@](C)(O[C@H]6CC[C@H](O[C@H]7C=CC(=O)[C@H](C)O7)[C@H](C)O6)C[C@@]5(O)C=C4)O[C@@H]3C)O[C@H]2C)C=CC1=O
inactive: Potency [1] | Potency [2] | Potency [3] | Potency [4]

CCCCOC(=O)C(C)OC(=O)CCC (stereo not given)
inactive: Potency [1] | Potency [2] | Potency [3] | Potency [4]

O=c1c(O)c(-c2ccccc2O)oc2cc(O)cc(O)c12
inactive: Potency [1] | Potency [2] | Potency [3] | Potency [4]

COC1=C(OC)[C@]23CCc4ccc(OC)c(OC)c4[C@]2(CCN3C)CC1=O
inactive: Potency [1] | Potency [2] | Potency [3] | Potency [4]

CC1(C)C=Cc2c(ccc(C(=O)/C=C/c3ccccc3)c2O)O1
inactive: Potency [1] | Potency [2] | Potency [3] | Potency [4]

O=C1c2ccccc2-n2c1nc1ccccc1c2=O
active: Potency [4] 0.447 µM
inactive: Potency [1] | Potency [2] | Potency [3]

C[C@H]1C[C@H]2[C@@H]3CCC4=CC(=O)C=C[C@]4(C)[C@@H]3C(=O)C[C@]2(C)[C@@]1(O)C(=O)CO
inactive: Potency [1] | Potency [2] | Potency [3] | Potency [4]

Oc1cc(O)cc(C=Cc2ccc(O)c(O)c2)c1
inactive: Potency [1] | Potency [2] | Potency [3] | Potency [4]

CC(C)c1cc(C(=O)N2Cc3ccc(CN4CCN(C)CC4)cc3C2)c(O)cc1O
active: Potency [1] 0.968 µM | Potency [2] 0.544 µM | Potency [3] 0.685 µM | Potency [4] 0.485 µM

CCOC(=O)[C@H](CCc1ccccc1)N[C@@H](C)C(=O)N1[C@@H](C(=O)O)C[C@H]2CCC[C@@H]21
inactive: Potency [1] | Potency [2] | Potency [3] | Potency [4]

O=C(CNC(=O)c1ccccc1)c1ccccc1
inactive: Potency [1] | Potency [2] | Potency [3] | Potency [4]

O=c1[nH]cnc2c1ncn2C1OCC(O)C(O)C1O (stereo not given)
inactive: Potency [1] | Potency [2] | Potency [3] | Potency [4]

C=C(C)C1CCC(C)(O)CC1 (stereo not given)
inactive: Potency [1] | Potency [2] | Potency [3] | Potency [4]

CC(C)NC(=O)NC(C)C
inactive: Potency [1] | Potency [2] | Potency [3] | Potency [4]

O=C1N[C@@H](Cc2c[nH]c3ccccc23)C(=O)N[C@H]1Cc1ccccc1
inactive: Potency [1] | Potency [2] | Potency [3] | Potency [4]

O=C1C=C(C2OC(CO)C(O)C2O)C(=O)N1 (stereo not given)
inactive: Potency [1] | Potency [2] | Potency [3] | Potency [4]

C[C@@H]1OC(O[C@H]2[C@H](Oc3cc(O)c4c(=O)c(O)c(-c5ccc(O)cc5)oc4c3)O[C@H](CO)[C@@H](O)[C@@H]2O)[C@H](O)[C@H](O)[C@H]1O (stereo not given in full)
inactive: Potency [1] | Potency [2] | Potency [3] | Potency [4]

COc1cc2c3c(c1OC)-c1cc(O)ccc1CC3NCC2 (stereo not given)
inactive: Potency [1] | Potency [2] | Potency [3] | Potency [4]

O=CCCc1ccccc1
inactive: Potency [1] | Potency [2] | Potency [3] | Potency [4]

O=C(O)CCC[C@H](O)\C=C/C=C/C=C/[C@H](O)C/C=C\CCCCCO
inactive: activity change, negative = inhibition [1] 12% [at 0.757 µM] | activity change, negative = reduced viability [2] 2.93% [at 0.757 µM] | activity change, negative = lower viability [3] -25.2% [at 0.757 µM] | activity change, negative = inhibition [4] -1.08% [at 0.757 µM]

C=C[C@](C)(O)CC[C@@H]1[C@@]2(C)CCCC(C)(C)[C@@H]2CC[C@@]1(C)O
inactive: Potency [1] | Potency [2] | Potency [3] | Potency [4]

CCCCN(CCCC)CC(O)c1cc(Cl)cc2c1-c1ccc(Cl)cc1C2=Cc1ccc(Cl)cc1 (stereo not given)
inactive: Potency [1] | Potency [2] | Potency [3] | Potency [4]

c1ccc2c3c([nH]c2c1)C1(CCCCC1)NCC3
inactive: Potency [1] | Potency [2] | Potency [3] | Potency [4]

C=CC1CN2CCC1CC2C(O)c1ccnc2ccc(OC)cc12 (stereo not given)
inactive: Potency [1] | Potency [2] | Potency [3] | Potency [4]

COC1C(O)C(CO)OC1n1cnc2c(=O)[nH]c(N)nc21 (stereo not given)
inactive: Potency [1] | Potency [2] | Potency [3] | Potency [4]

CCCCCc1ccco1
inactive: Potency [1] | Potency [2] | Potency [3] | Potency [4]

COc1cc(C(=O)O)cc(OC)c1OC
inactive: Potency [1] | Potency [2] | Potency [3] | Potency [4]

CC/C=C\CCOC(=O)c1ccccc1
inactive: Potency [1] | Potency [2] | Potency [3] | Potency [4]

C=C(C)[C@@H]1CCC2=CC(=O)C[C@@H](C)[C@]2(C)C1
inactive: Potency [1] | Potency [2] | Potency [3] | Potency [4]

CC(c1c(O)c2ccccc2[nH]c1=O)C1(C)CCC(O)C(C)(C)O1 (stereo not given)
inactive: Potency [1] | Potency [2] | Potency [3] | Potency [4]

C/C=C(/C)C(=O)O[C@@H]1c2c(ccc3ccc(=O)oc23)O[C@@H]1C(C)(C)OC(C)=O
inactive: Potency [1] | Potency [2] | Potency [3] | Potency [4]

ClC1=C(Cl)[C@]2(Cl)[C@@H]3[C@@H](Cl)[C@H]4O[C@H]4[C@@H]3C1(Cl)C2(Cl)Cl
inactive: Potency [1] | Potency [2] | Potency [3] | Potency [4]

COc1cc(OC)c2c(c1)C(=O)OC2
inactive: Potency [1] | Potency [2] | Potency [3] | Potency [4]

C=CCCC[C@@H]1OC(=O)CNC(=O)C([C@@H](C)CC)NC(=O)[C@@H]2CCCN2C(=O)C([C@@H](C)CC)OC(=O)[C@H](Cc2ccccc2)N(C)C(=O)[C@H](C(C)C)NC(=O)C1(C)C (stereo not given in full)
inactive: Potency [1] | Potency [2] | Potency [3] | Potency [4]

COc1ccc(C(=O)OC2CC3CCC(C2)[N+]3(C)[O-])cc1OC (stereo not given)
inactive: Potency [1] | Potency [2] | Potency [3] | Potency [4]

C[C@@]12CCC3[C@@](CCC4[C@@]3(C)CCC[C@@]4(C)C(=O)O)(CC1=O)C2 (stereo not given in full)
inactive: Potency [1] | Potency [2] | Potency [3] | Potency [4]

C=C1C[C@H](O[C@@H]2O[C@H](CO)[C@@H](O)[C@H](O)[C@H]2O)[C@@H]2[C@H](OC(=O)[C@H]2C)[C@H]2[C@H](C)[C@@H](O)C[C@@H]12
inactive: Potency [1] | Potency [2] | Potency [3] | Potency [4]

CN1CC(=O)N2C(Cc3c([nH]c4ccccc34)[C@H]2c2ccc3c(c2)OCO3)C1=O (stereo not given in full)
inactive: Potency [1] | Potency [2] | Potency [3] | Potency [4]

O=C(Nc1nnc(-c2ccco2)o1)c1cc(-c2ccccc2)nc2ccccc12
inactive: Potency [1] | Potency [2] | Potency [3] | Potency [4]

C[C@H](NCc1ccc2c(c1)nc(NC(=O)c1ccc(-c3cn[nH]c3)s1)n2CCc1ccccc1)C(C)(C)C
active: Potency [1] 10.9 µM | Potency [2] 6.11 µM | Potency [3] 12.2 µM | Potency [4] 17.2 µM

c1ccc(-c2ccc3ccccc3n2)cc1
inactive: Potency [1] | Potency [2] | Potency [3] | Potency [4]

Cc1cccc2c3c(ccc12)C1=C(C(=O)C3=O)[C@@H](C)CO1
inactive: Potency [1] | Potency [2] | Potency [3] | Potency [4]

NCCCCCN
inactive: Potency [1] | Potency [2] | Potency [3] | Potency [4]

C=CC(=O)CCCCC
inactive: Potency [1] | Potency [2] | Potency [3] | Potency [4]

O=C1NC(=S)NC1=Cc1ccc(O)cc1
inactive: Potency [1] | Potency [2] | Potency [3] | Potency [4]
